Assay outcomes as filed in PubChem BioAssay.
CYP2C9 inhib – inhibitors of human CYP2C9. P11712. CYP2C9 Supersomes, luciferin-H conversion, luminescence. inhibition, % at 5 µM. 96,000 tested, 20% active. AID 777;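 active means blocking of liver enzyme CYP2C9 beyond about 50% at 5 µM, limit read from the data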
sEH act – soluble epoxide hydrolase (human) activation; P34913; purified human sEH enzymatic activity, activator screen; activation, % at 2 µM; 91,000 tested, 0.04% active; in the data active means activation above about 37%
Target sequence (P34913 whole entry, looked up): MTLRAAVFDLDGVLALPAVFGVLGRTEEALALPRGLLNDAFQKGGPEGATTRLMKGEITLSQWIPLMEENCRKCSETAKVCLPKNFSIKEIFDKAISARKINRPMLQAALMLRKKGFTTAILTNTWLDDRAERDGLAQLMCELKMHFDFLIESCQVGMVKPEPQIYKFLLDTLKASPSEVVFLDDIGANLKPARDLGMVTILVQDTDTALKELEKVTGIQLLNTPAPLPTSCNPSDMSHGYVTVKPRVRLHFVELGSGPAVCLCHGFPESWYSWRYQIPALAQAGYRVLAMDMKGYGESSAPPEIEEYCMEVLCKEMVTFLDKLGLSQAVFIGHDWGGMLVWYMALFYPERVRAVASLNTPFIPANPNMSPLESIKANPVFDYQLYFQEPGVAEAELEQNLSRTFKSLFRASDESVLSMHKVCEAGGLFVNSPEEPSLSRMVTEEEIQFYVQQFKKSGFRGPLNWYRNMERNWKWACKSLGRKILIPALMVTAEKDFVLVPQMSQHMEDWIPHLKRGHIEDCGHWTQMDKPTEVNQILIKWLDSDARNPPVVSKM
CYP2C9 activ – CYP2C9 (human) activation | P11712 | recombinant CYP2C9, luciferin-H conversion, luminescence; hits give high values; factor 1 = untreated enzyme, 0 = blocked | activation factor at 5 µM | 96,000 tested, 1.4% active | AID 1024;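 active means activation factor of 2 or more for CYP2C9 at a 5 µM dose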;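 further: 0 = sulfaphenazole-blocked wells and 1 = vehicle-only wells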
CYP2C19 act – activators of human cytochrome P450 2C19; recombinant CYP2C19, luciferin-H EGE luminescence; hits give high values; 0 = fully inhibited enzyme, 1 = untreated enzyme; activation factor at 5 µM; 96,000 tested, under 10 active; AID 1025;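 active means activation factor of at least 2 at 5 µM in the primary screen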;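 further: 0 = wells with 2.5 mM tranylcypromine and 1 = vehicle-only wells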
sEH inhibitor – soluble epoxide hydrolase (human) inhibition. AID 707. inhibition, % at 2 µM. recombinant human sEH enzymatic activity assay. 91,000 tested, 0.34% active. P34913; in the data active means inhibition above about 80%
CYP2C19 inh – blocks human cytochrome P450 2C19; CYP2C19 Supersomes, luciferin-H EGE luminescence, 30 min; inhibition, % at 5 µM; 96,000 tested, 21% active;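 active means CYP2C19 inhibition above a set limit at 5 µM in the primary screen, cut at about 50% in these data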;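 further: plate controls were negative control wells for no effect and 2.5 mM tranylcypromine positive control for full effect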
* hit, by the source's call; · = not tested or not shown. An excerpt weighted towards active compounds, which were near 27% of everything screened.

SMILES | CYP2C9 inhib | sEH act | CYP2C9 activ | CYP2C19 act | sEH inhibitor | CYP2C19 inh
Cc1ccc(Nc2nc(N)nc(CN3CCN(Cc4ccc5c(c4)OCO5)CC3)n2)cc1Cl | 74.3* | 8.6 | 0.3 | 0.4 | -10.5 | 59.8*
Cc1cc(C(=O)NCc2cccs2)c(C)o1 | 3.5 | -2.8 | 1 | 0.5 | -2.6 | 50.4*
Cc1sc2nc(SCC(=O)NCc3cccs3)[nH]c(=O)c2c1C | 66.8* | -5.3 | 0.3 | 0.8 | 6.7 | 18.7
CCOC(=O)C1=NN(c2ccc(Cl)cc2)C(c2ccccc2)CC1=O (stereo not given) | · | -14.0 | · | · | 11.9 | ·
OC12CCCCC1C(c1ccc3c(c1)OCO3)N(Cc1ccccc1F)CC2 (stereo not given) | 94.7* | -7.3 | 0.1 | 0 | 7.4 | 97.5*
COc1ccc(Br)cc1C1NC(=O)c2c(sc3c2CCN(C)C3)N1 (stereo not given) | -5.4 | · | 1.1 | 0.7 | · | 28.0
CCc1nnc(NC(=O)CSc2nnc(-c3ccccc3NC(=O)c3ccccc3)o2)s1 | 50.7* | -7.6 | 0.5 | 0.9 | 8.6 | 10.9
CC(=O)c1c(C)[nH]c(C(=O)OC2CCCCC2=O)c1C (stereo not given) | 18.5 | 5.2 | 0.8 | 0.7 | -7.2 | 25.7
CC(C(=O)Nc1ccccc1C(=O)N1CCOCC1)N(c1ccccc1)S(C)(=O)=O (stereo not given) | · | 8.9 | · | · | -3.4 | ·
Cc1cccc2cc(CN(Cc3nnnn3Cc3ccco3)C3CCCC3)c3nnnn3c12 | 93.8* | -1.5 | 0.1 | 0.1 | 0.9 | 92.3*
c1ccc(CCNc2ncnc3c2cnn3-c2ccccc2)cc1 | · | 13.0 | · | · | -11.6 | ·
COc1ccc(-n2nc3c(c2NC(=O)c2cc(Br)ccc2Cl)CS(=O)C3)cc1 (stereo not given) | -10.1 | 8.1 | 1.1 | 1.2 | -9.1 | -15.8
O=C(Nc1ccc(SC(F)F)cc1)c1cccc2nc3ccccc3nc12 | 12.3 | -1.3 | 0.9 | 1.1 | 4.8 | -9.0
CC(C)c1ccc(CN2CCC(C(=O)NCc3cccnc3)CC2)cc1 | 18.6 | -11.2 | 0.8 | 1 | 12.9 | 2.6
CCn1cc(C(=O)NCC2CCCO2)c(=O)c2cc(S(=O)(=O)N(C)C3CCCCC3)ccc21 (stereo not given) | 61.1* | -5.7 | 0.4 | 0.8 | 5.7 | 21.5
COc1ccc(CCNC(=O)CCN2C(=O)C3CC=CCC3C2=O)cc1OC (stereo not given) | · | 3.4 | · | · | -4.4 | ·
CCCCCCNC(=O)Nc1ccccc1 | 56.3* | -70.9 | 0.4 | 0 | 71.3 | 96.1*
CCOc1ccccc1N1CC(C(=O)Nc2ccc(C(=O)O)cc2)CC1=O (stereo not given) | 2.8 | 0.3 | 1 | 1 | 1.9 | 3.9
O=C(OCc1ccc2c(c1)OCO2)c1ccc(S(=O)(=O)N2CCCCC2)cc1 | 20.1 | 17.2 | 0.8 | 0.9 | -18.9 | 9.8
Cn1c(=O)[nH]c(=O)c2c1nc(NCCCn1ccnc1)n2Cc1ccccc1 | 96.1* | 4.1 | 0 | 0.2 | -4.0 | 79.6*
COc1ccc(CNC(=O)c2cc3c(s2)CS(=O)C3)cc1 (stereo not given) | 53.6* | -5.6 | 0.5 | 0.3 | 4.1 | 70.6*
Cc1cc2c(cc1C)-c1nnnn1C(C)(C)C2 | 3.9 | 2.9 | 1 | 0.4 | -4.8 | 59.4*
Cc1noc(C)c1CSCC(=O)OCC(=O)Nc1sccc1C#N | 67.2* | 17.4 | 0.3 | 0.6 | -16.8 | 38.0
CCCC(C)c1nnc(NC(=O)C2CCCO2)s1 (stereo not given) | -10.6 | -1.6 | 1.1 | 1 | 7.0 | 1.6
O=C1CC(C(=O)O)S/C(=N\NC(=O)c2ccccc2)N1 (stereo not given) | 2.9 | -13.1 | 1 | 1 | 13.1 | 2.1
SMILES | CYP2C9 inhib | sEH act | CYP2C9 activ | CYP2C19 act | sEH inhibitor | CYP2C19 inh
COC(=O)c1[nH]c2cccc(OC)c2c1NC(=O)CCN1CCN(c2cccc(Cl)c2)CC1 | 9.0 | 114.4* | 0.9 | 0.9 | -113.1 | 6.6
COCCCNC(=O)C12CCC(C)(C(=O)C1)C2(C)C (stereo not given) | -0.9 | 6.3 | 1 | 1.2 | -7.1 | -18.2
COc1cccc(NC(=O)CSc2nnc(Cc3cccs3)n2-c2ccc(C)cc2)c1 | 65.4* | -0.7 | 0.3 | 0.5 | 0.0 | 45.4
CCCCn1nnnc1SCC(=O)NCc1ccccc1 | 13.0 | -31.5 | 0.9 | 0.6 | 32.9 | 42.5
Cc1cc(C)nc(NC(=NCCc2c[nH]c3ccccc23)NC(=O)c2ccco2)n1 | 99.1* | 3.9 | 0 | 0 | -4.4 | 96.4*
Cc1onc(-c2ccccc2)c1C(=O)N1CCc2ccccc21 | 40.8 | 3.1 | 0.6 | 0.1 | -2.8 | 90.3*
COCCNC(=O)CN(c1cc(C(F)(F)F)ccc1Cl)S(C)(=O)=O | -18.5 | -5.8 | 1.2 | 0.4 | 5.8 | 58.4*
Cc1ccc(NC2SC(=O)N(Cc3cccc(C(=O)O)c3)C2=O)cc1 (stereo not given) | 13.4 | 13.8 | 0.9 | 1 | -10.4 | 4.2
CC(C)c1nc2n[nH]c(N)c2c2c1CSC(C)(C)C2 | 17.9 | -6.9 | 0.8 | 1.1 | 6.0 | -12.5
O=C1CC(Cc2ccccc2)C(=O)N1CCCn1ccnc1 (stereo not given) | 68.6* | 15.0 | 0.3 | 0 | -14.9 | 100.3*
O=C(Cn1cnc2ccccc2c1=O)Nc1ccc2c(c1)OCCO2 | 21.2 | · | 0.8 | 1.1 | · | -6.1
NS(=O)(=O)c1ccc(CNC(=O)C23CC4CC(CC(C4)C2)C3)cc1 | -0.4 | -28.2 | 1 | 1 | 27.5 | 3.1
c1ccc2oc(-c3ccc(Nc4nc(N5CCCCC5)nc(N5CCOCC5)n4)cc3)nc2c1 | 18.5 | -14.3 | 0.8 | 1 | 13.0 | 3.8
COc1ccc(/C=N/NC(=O)c2ccc(Cn3cc([N+](=O)[O-])cn3)o2)c(OC)c1C | -7.0 | -44.7 | 1.1 | 1.1 | 45.1 | -14.5
CC(C)C(NC(=O)C1CCCCC1)C(=O)Nc1ccncc1 (stereo not given) | 92.2* | · | 0.1 | 0 | · | 95.9*
COc1ccc(C2c3sc(=O)[nH]c3SC3C4CCC(C4)C23)cc1 (stereo not given) | 16.5 | 2.3 | 0.8 | 0.4 | -2.4 | 55.9*
COc1ccc(N2CCN(C(=O)CSc3ccccc3)CC2)cc1 | 11.3 | -7.8 | 0.9 | 1 | 9.3 | 4.5
Cc1c(C(=O)N2CCCC2)nnn1-c1nonc1N | 2.7 | 7.8 | 1 | 0.5 | -6.4 | 52.2*
CCS(=O)(=O)n1nc(-c2ccc(C)cc2)nc1N | 12.4 | 17.7 | 0.9 | 0.7 | -14.6 | 31.9
CSc1nsc(SCC(=O)Nc2ccc3c(c2)OCCO3)n1 | 82.1* | -27.7 | 0.2 | 0.1 | 27.4 | 88.5*
COC(=O)Cn1c(CN2CCN(c3ccc(F)cc3)CC2)nc2c1c(=O)n(C)c(=O)n2C | 22.9 | 7.5 | 0.8 | 0.8 | -3.1 | 25.0
Cc1ccc(Nc2nc3c(c(=O)[nH]c(=O)n3C)n2Cc2ccc(F)cc2)cc1 | · | 3.7 | · | · | -4.4 | ·
CCCN1C(=O)SC(CC(=O)Nc2ccccc2)C1=O (stereo not given) | 50.3* | 10.8 | 0.5 | 0.1 | -14.0 | 88.8*
